# Laboratory results published in the supplement of paper PMC9135407.
# Counter-ions that a name gives are not always drawn. Screen size: about 5,800 compounds; about 620 (11%) showed activity. What follows is part of a selection rich in actives, with near analogues and random picks from the rest. A number with no mark means an inactive call.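 Rule for the calls: active = score above a cut-off or among the top three wells of a plate; in these data no inactive exceeds 0.85.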
# Tested on: primary human hepatic stellate cells (donor 1)
# Experiment: scaled lipid accumulation score (0 = DMSO-like, 1 = nortriptyline-like); higher = stronger HSC inactivation (lipid re-accumulation), active = hit call of the paper
# Conditions: 48 h
# [1] = library stock concentration: 3.33 mM
# [2] = library stock concentration: 10 mM
# [3] = library stock concentration: 1 mM
# [4] = library stock concentration: 2 mM
# [5] = library stock concentration: 80 uM
# [6] = library stock concentration: 400 uM
smiles,measurement,setting,value
COc1ccc2cc3[n+](cc2c1OC)CCc1cc2c(cc1-3)OCO2 [Berberine HCl],scaled lipid accumulation score,[1],≤ 0
same,scaled lipid accumulation score,[2],≤ 0
CC#CCC(C)C(=O)/C=C/[C@@H]1[C@H]2C/C(=C/CCCC(=O)O)C[C@H]2C[C@H]1O (stereo partly specified) [15-keto Iloprost],scaled lipid accumulation score,[3],≤ 0
CC(C)OC(=O)CCC/C=C\C[C@@H]1[C@@H](/C=C/C(=O)COc2cccc(C(F)(F)F)c2)[C@H](O)C[C@@H]1O [15-keto Fluprostenol isopropyl ester],scaled lipid accumulation score,[3],≤ 0
CC1CC2C3CCC4=CC(=O)C=CC4(C)C3(F)C(O)CC2(C)C1C(=O)CO (stereo unspecified),scaled lipid accumulation score,[2],≤ 0
COc1cc2ncnc(Nc3ccc(F)c(Cl)c3)c2cc1NC(=O)C=CCN1CCCCC1 [listing 1 of 2 here],scaled lipid accumulation score,[1],1.08 (active)
CNC(=O)CN1CCC(Oc2cc3c(Nc4cccc(Cl)c4F)ncnc3cc2OC)CC1 [AZD8931 (Sapitinib)],scaled lipid accumulation score,[1],0.28
same,scaled lipid accumulation score,[2],0.713
COc1cc2ncnc(Nc3ccc(F)c(Cl)c3)c2cc1NC(=O)C=CCN1CCCCC1 [listing 2 of 2 here],scaled lipid accumulation score,[4],0.903 (active)
same,scaled lipid accumulation score,[2],1.47 (active)
COc1cc2ncnc(Nc3ccc(F)c(Cl)c3)c2cc1NC(=O)/C=C/CN1CCCCC1,scaled lipid accumulation score,[5],≤ -0.016
same,scaled lipid accumulation score,[6],0.274
same,scaled lipid accumulation score,[2],0.219
O=C1/C(=C/c2cccs2)CCC/C1=C\c1cccs1,scaled lipid accumulation score,[2],≤ 0
CC(=O)N1CCN(c2ccc(OCC3COC(Cn4ccnc4)(c4ccc(Cl)cc4Cl)O3)cc2)CC1 (stereo unspecified),scaled lipid accumulation score,[2],0.048
CC(=O)N1CCN(c2ccc(OCC3COC(Cn4ccnc4)(c4ccc(Cl)cc4Cl)O3)cc2)CC1 (stereo unspecified) [Ketoconazole],scaled lipid accumulation score,,0.131
same,scaled lipid accumulation score,[1],0.086
CC(=O)Oc1c(C)c(C)c2c(c1C)CCC(C)(CCCC(C)CCCC(C)CCCC(C)C)O2 (stereo not drawn) [Alpha-tochopheryl acetate],scaled lipid accumulation score,[2],0.117
O=C1NC(=O)c2c1c1c3ccccc3[nH]c1n1cncc21 [Isogranulatimide],scaled lipid accumulation score,[1],≤ 0
CCCCC[C@H](O)/C=C/[C@@H]1[C@@H](C/C=C\CCCC(=O)OC(C)C)[C@@H](O)C[C@H]1O [Prostaglandin F2.alpha. isopropyl ester],scaled lipid accumulation score,[3],≤ 0
O=C(O)CC/C=C\C[C@H]1CO[C@@H](c2ccccc2Cl)O[C@H]1c1ccccc1O,scaled lipid accumulation score,[2],≤ 0
C=C1C(=CC=C2CCC[C@]3(C)[C@@H]([C@H](C)CCCC(C)C)CC[C@@H]23)C[C@@H](O)C[C@@H]1O [Alfacalcidol],scaled lipid accumulation score,[2],1.03 (active)
C=C1/C(=C\C=C2/CCC[C@]3(C)[C@@H]([C@H](C)CCCC(C)(C)O)CC[C@@H]23)C[C@@H](O)C[C@@H]1O,scaled lipid accumulation score,[2],≤ 0
"C=C1/C(=C\C=C2/CCC[C@]3(C)[C@@H]([C@H](C)CCCC(C)(C)O)CC[C@@H]23)C[C@@H](O)C[C@@H]1O [1?,25-Dihydroxyvitamin D3]",scaled lipid accumulation score,[3],0.004
C=C1/C(=C\C=C2/CCC[C@]3(C)[C@@H]([C@H](C)CCCC(C)(C)O)CC[C@@H]23)C[C@@H](O)C[C@@H]1O [Calcitriol],scaled lipid accumulation score,[1],≤ 0
same,scaled lipid accumulation score,library stock concentration: 4.8 mM,0.018
same,scaled lipid accumulation score,[2],≤ 0
C=C1/C(=C\C=C2/CCC[C@]3(C)[C@@H]([C@H](C)CCCC(C)C)CC[C@@H]23)C[C@@H](O)C[C@@H]1O [Alfacalcidol],scaled lipid accumulation score,[1],≤ 0
same,scaled lipid accumulation score,library stock concentration: 5 mM,≤ -0.006
O=C(c1cc2cc(O)ccc2[nH]1)c1cc2cc(O)ccc2[nH]1 [Flt-3 Inhibitor II],scaled lipid accumulation score,[1],≤ 0
O=C(Nc1ccc(Cl)cc1)c1ccccc1NCc1ccncc1 [VEGF Receptor Tyrosine Kinase Inhibitor II],scaled lipid accumulation score,[1],≤ 0
Nc1ccccc1NC(=O)c1ccc(CNC(=O)OCc2cccnc2)cc1 [Entinostat (MS-275)],scaled lipid accumulation score,[1],0.152
same,scaled lipid accumulation score,[2],0.418
Nc1ccccc1NC(=O)c1ccc(CNc2nccc(-c3cccnc3)n2)cc1 [Mocetinostat] [listing 1 of 2 here],scaled lipid accumulation score,[4],0.728 (active)
same,scaled lipid accumulation score,[2],0.648 (active)
Nc1ccccc1NC(=O)c1ccc(CNc2nccc(-c3cccnc3)n2)cc1 [Mocetinostat (MGCD0103)] [listing 1 of 2 here],scaled lipid accumulation score,[2],0.769
Nc1ccccc1NC(=O)c1ccc(CNc2nccc(-c3cccnc3)n2)cc1 [Mocetinostat] [listing 2 of 2 here],scaled lipid accumulation score,[5],≤ 0
same,scaled lipid accumulation score,[6],≤ 0
Nc1ccccc1NC(=O)c1ccc(CNC(=O)OCc2cccnc2)cc1,scaled lipid accumulation score,[5],≤ 0
same,scaled lipid accumulation score,[6],≤ 0
same,scaled lipid accumulation score,[3],0.014
same,scaled lipid accumulation score,[4],≤ 0
same,scaled lipid accumulation score,[2],0.628
Nc1ccccc1NC(=O)c1ccc(CNc2nccc(-c3cccnc3)n2)cc1 [Mocetinostat (MGCD0103)] [listing 2 of 2 here],scaled lipid accumulation score,[1],0.974 (active)
CC(=O)Nc1ccc(C(=O)Nc2ccccc2N)cc1 [CI994 (Tacedinaline)],scaled lipid accumulation score,[1],≤ 0
same,scaled lipid accumulation score,[2],0.161
